Sfp PPTase inh: qHTS Assay for Inhibitors of Bacillus subtilis Sfp phosphopantetheinyl transferase (PPTase); Biochemical Sfp PPTase activity, qHTS; Potency, µM, for inactives: largest response in the series, negative = inhibition, usual class: inhibitors; hit rate 3.5% among 310,000; 4'-phosphopantetheinyl transferase ffp (Bacillus subtilis), Q9F4F7; AID 1490, 2009;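 note: the enzyme is Sfp with the accession as filed and its product quenches rhodamine fluorescence; 0% = enzyme reaction without inhibitor and -100% = no enzyme wells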
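Sfp 15 nM + cpd, 15 min RT; start w/ rhodamine-CoA 5 uM, BHQ-2-YbbR 12.5 uM (final); 50 mM Hepes pH 7.6, 10 mM MgCl2, 0.01% NP-40, 0.01% BSA; read 525/598 nm at 0 and 30 min.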
G9a block: qHTS Assay for Inhibitors of Histone Lysine Methyltransferase G9a; Histone-lysine N-methyltransferase EHMT2 (Homo sapiens), Q96KQ7; G9a H3K9 monomethylation, AlphaScreen, 2 h; Potency, µM (highest dose often 102 µM), inactives show at the highest dose activity, negative = inhibition, usual class: inhibitors; hit rate 8.8% among 350,000; AID 504332, 2011; note: % is set by controls: 0 for no effect and ±100 for the full control effect; nearly all actives have a fitted effect of over 75% in size
Target sequence (Q96KQ7 913-1193 limits assumed): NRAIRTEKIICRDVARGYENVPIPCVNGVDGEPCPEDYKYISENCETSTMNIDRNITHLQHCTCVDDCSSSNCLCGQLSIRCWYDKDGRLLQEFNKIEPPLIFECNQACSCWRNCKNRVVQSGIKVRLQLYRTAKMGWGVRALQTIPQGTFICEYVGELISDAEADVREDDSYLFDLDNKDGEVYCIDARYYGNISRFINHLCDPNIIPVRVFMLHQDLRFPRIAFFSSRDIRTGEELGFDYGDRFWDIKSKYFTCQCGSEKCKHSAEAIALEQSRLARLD
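Using a bead-based AlphaScreen, monomethylated H3K9 product from 2 h room-temperature reactions (G9a 20 nM, peptide 500 nM, SAM 20 uM) was detected with 0.5 ug/mL rabbit anti-H3K9me1 antibody.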
BAZ2B inh: qHTS Assay for Inhibitors of BAZ2B. AlphaScreen BAZ2B-H3K14Ac peptide displacement. AID 504333, 2011. Potency, µM (doses to about 114 µM), without a hit: at the highest dose activity change, negative = inhibition, most hits filed as inhibitors. hit rate 4.4% among 360,000; note: % is set by controls: 0 for no effect and ±100 for the full control effect; nearly all actives have a fitted effect of over 60% in size
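Inhibition is scored as reduced AlphaScreen emission. The BAZ2B/b-H3(5-23)K14Ac complex (50 nM each) in PBS pH 7.4, 0.01% Tween-20 meets compound (up to 110 uM) for 30 min at RT before bead addition.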
HP1b binding inh: HTS for Inhibitors of HP1-beta Chromodomain Interactions with Methylated Histone Tails. Chromobox protein homolog 1 (Homo sapiens), P83916. AlphaScreen HP1-beta / biotin-H3K9me3 peptide binding. Potency, µM (highest dose often 114 µM), inactives show at the highest dose activity change, negative = inhibition, usual class: inhibitors. hit rate 0.56% among 390,000. AID 540317, 2011; note: nearly all actives have a fitted effect of over 70% in size
Target sequence (P83916 whole entry, looked up): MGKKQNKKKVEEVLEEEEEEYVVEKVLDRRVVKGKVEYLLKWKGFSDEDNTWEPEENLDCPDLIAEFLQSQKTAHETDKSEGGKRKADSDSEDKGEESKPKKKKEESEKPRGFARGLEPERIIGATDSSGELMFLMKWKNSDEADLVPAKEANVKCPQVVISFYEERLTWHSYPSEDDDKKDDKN
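HP1-beta protein (50 nM final) preincubated 30 min at room temperature with biotinylated H3(1-18)K9me3 peptide (50 nM) in PBS pH 7.4, 0.01% Tween-20, then compound added for 30 min. AlphaScreen streptavidin donor/nickel chelate acceptor beads (10 ug/mL final), 30 min dark, luminescence read.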
JMJD2A Tudor inh: qHTS Assay for Inhibitors of JMJD2A-Tudor Domain; Lysine-specific demethylase 4A (Homo sapiens), O75164; AlphaScreen JMJD2A-Tudor / H3K4me3 peptide binding; Potency, µM (titrated, usually from 114 µM), for the others: at the highest dose activity change, negative = inhibition, most hits filed as inhibitors; hit rate 4.4% among 390,000; AID 504339, 2011; note: % is set by controls: 0 for no effect and ±100 for the full control effect; nearly all actives have a fitted effect of over 50% in size
L3MBTL1 inh: qHTS Assay for the Inhibitors of L3MBTL1 | Potency, µM (top dose mostly 57.1 µM), without a hit: at the highest dose activity, negative = inhibition, usual class: inhibitors | Lethal(3)malignant brain tumor-like protein 1 (Homo sapiens), Q9Y468 | hit rate 0.66% among 230,000 | AlphaScreen L3MBTL1–H3K9me1 peptide binding; note: % is set by controls: 0 for no effect and ±100 for the full control effect; nearly all actives have a fitted effect of over 60% in size
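AlphaScreen proximity signal between nickel-chelate acceptor and streptavidin donor beads (final 10 ug/mL) reports binding of 50 nM L3MBTL1 to 75 nM biotin-H3 K9me1 peptide; complex incubated with compounds 30 min at room temperature; cefsulodin titration as control.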
* marks the source's active call; other numbers are inactive results; ? = inconclusive; . = no result given; ! = a repeat was not active; [ ] = remark or other dose. The list is not random: actives were taken first. Their share in the collection is about 12%. Calls come from the whole dose curve; as a rule, active = well fitted curve in the direction sought with a large enough effect; inconclusive = small, poorly fitted or top-dose-only effect, or another doubt; inactive = no such curve, though single readings can be large; an effect the other way counts as inactive or inconclusive. Potency is the fitted concentration of half-maximal effect.

SMILES	Sfp PPTase inh	G9a block	BAZ2B inh	HP1b binding inh	JMJD2A Tudor inh	L3MBTL1 inh
C[C@@](N)(C(=O)O)c1ccc(C(=O)O)cc1	50.1µM*!	27.0%[59 µM]	.	.	.	.
c1ccc(C(c2c[nH]c3ccccc23)c2c[nH]c3ccccc23)nc1	14.9%	?	44.7µM*	-28.2%	79.4µM*	.
CCCCCC(=O)Nc1nc(C)c(-c2csc(Nc3cc(OC)ccc3OC)n2)s1	8.8%	7.08µM*	28.2µM*	?	50.1µM*	-13.6%
CCOC(=O)c1cc2c(=O)n3ccccc3nc2n(Cc2ccco2)c1=NC(=O)c1ccc(OC)cc1OC	44.7µM*	-34.3%	?	7.9%	?	-27.0%
O=C(c1cccc([N+](=O)[O-])c1)N1CCCC(C(=O)N2CCCCC2)C1 (stereo unspecified)	7.9%	2.3%	-12.5%	25.6%	-15.0%	-3.8%
CCc1ccc(NC(=O)CCCc2nc(-c3ccco3)no2)cc1	.	-2.4%[59 µM]	-2.5%	28.3%	-11.3%	.
COc1ccc(N=C2C(=O)N3c4c(cccc42)C(C)=CC3(C)C)cc1	-7.7%	10µM*	35.5µM*	28.2µM*	14.1µM*	-14.1%
C=CCN(C(=O)CCC(=O)Nc1cc(C)on1)C(C(=O)NC1CCCC1)c1ccc(CC)cc1 (stereo unspecified)	2.2%	12.3%	1.9%	-5.1%	?	.
COc1cc(C(F)(F)F)c(C(=O)N(C)Cc2cccc(Cl)c2)cn1	11.4%	10.1%	3.2%	23.8%	6.9%	1.9%
Cc1noc(C)c1CCC(=O)N1CCCC(CCC(=O)NCc2ccc(F)c(F)c2)C1 (stereo unspecified)	-3.1%	?	-23.8%	?	100µM*	-4.5%
COC(=O)C1=C(C)NC(=S)NC1c1ccc(-c2ccccc2C(=O)OC)o1 (stereo unspecified)	?	8.91µM*	-38.7%	4.9%	-28.5%	-19.1%
CC(C)(C)C1CCc2c(sc(NC(=O)c3cc(-c4ccc(F)cc4)on3)c2C#N)C1 (stereo unspecified)	.	?	1.3%	8.8%	-5.1%	.
COc1ccc(NC(=O)c2cc(-c3ccco3)nc3ccccc23)cc1S(=O)(=O)N1CCOCC1	5.01µM*	.	44.7µM*	?	?	-85.7%
CC1CN(C(=O)COC(=O)c2ccc(C#N)cc2)CC(C)O1 (stereo unspecified)	13.6%	50.1µM*	-24.9%	38.8%	-1.5%	.
CN1CC(=O)N(CC(=O)Nc2ccc(Cl)c(C(F)(F)F)c2)c2ccccc2C1=O	.	7.2%[59 µM]	3.9%	30.6%	-18.7%	.
Cc1ccc2c(c1)-c1nc(-c3ccccc3)cc(-c3ccccc3)c1CO2	.	-0.6%[59 µM]	-10.0%	58.8%	20.1%	.
CCn1c(SCC(=O)OC)nc2sc3c(c2c1=O)CC(C)(C)OC3	4.8%	22.0%[12.7 µM]	-5.6%	10.2%	-5.6%	3.5%
CSc1ccccc1NC(=O)CCc1ccccc1	18.8%	-2.2%	0.9%	37.4%	18.4%	8.8%
COCCSc1nnc(NC(=O)c2ccc([N+](=O)[O-])cc2)s1	8.7%	-30.3%	-20.8%	33.9%	-19.7%	.
Cc1ccc(SCC(=O)NCc2ccco2)cc1	-0.3%	4.6%[59 µM]	0.4%	26.8%	1.3%	19.6%[11.4 µM]
COc1cc(OC)c(OC)cc1/C=C1\Oc2cc(OS(C)(=O)=O)ccc2C1=O	-3.8%	39.8µM*	-35.0%	-3.9%	?	?
COc1ccc(CC(=O)NNC(=O)c2cccs2)cc1OC	23.1%	2.5%	-6.4%	16.2%	31.6µM*	5.5%
O=C(c1ccccc1Br)N(Cc1ccco1)C1CCS(=O)(=O)C1 (stereo unspecified)	.	3.4%[59 µM]	-8.0%	6.1%	-3.8%	.
Cc1ccc(S(=O)(=O)Nc2cccc(-c3ccc(N4CCCC4)nn3)c2)c(C)c1	.	-7.4%[59 µM]	-17.2%	18.1%[57 µM]	-24.9%	.
CCCCc1nc2ccccc2c(NC(=O)CN(CC)CC)c1CCC	?	31.6µM*	56.2µM*	?	28.2µM*	.
SMILES	Sfp PPTase inh	G9a block	BAZ2B inh	HP1b binding inh	JMJD2A Tudor inh	L3MBTL1 inh
Cc1ccc(C([O-])=C(C(=S)NCc2ccccc2)[n+]2cccc(CO)c2)cc1[N+](=O)[O-]	.	.	.	-16.5%	?	.
O=S(=O)(c1ccc(Cl)cc1)N1CCN(Cc2ccc(O)c3ncccc23)CC1	10.4%	-37.5%	31.6µM*	26.3%	56.2µM*	?
CC(Oc1ccc2c(-c3ccccc3)cc(=O)oc2c1)C(=O)N[C@H](Cc1c[nH]c2ccccc12)C(=O)O (stereo partly specified)	1.0%	-3.0%[12.7 µM]	-32.3%	-11.2%	-32.7%	.
CCc1ccc(CNc2ccc3c(c2)ncn3C(C)(C)C)cc1	-0.1%	50.1µM*	44.7µM*	?	63.1µM*	.
CCn1cc(/C=C/C(=O)Nc2ccn(Cc3c(F)c(F)cc(F)c3F)n2)cn1	28.2µM*	44.7µM*	-6.1%	7.7%	-24.9%	0.6%
COc1ccc(C2NC(=O)NC3=C2CCc2ccccc23)cc1 (stereo unspecified)	?	?	-3.7%	-0.9%	-5.9%	-3.1%
Cc1ccccc1CNC(=O)CN(c1cccc(C)c1C)S(C)(=O)=O	.	4.6%[59 µM]	-3.0%	75.1%	-5.4%	.
CC1CCN(C(=O)Cn2cc(SCC(=O)NCc3ccccc3Cl)c3ccccc32)CC1	.	-9.1%[59 µM]	-28.7%	11.5%	-15.8%	.
Cc1ccc(/C=C2/NC(=O)N(Cc3ccc(Br)cc3)C2=O)o1	3.16µM*	31.6µM*	-12.9%	-2.3%	50.1µM*	3.2%
CCOCc1[nH]c(=S)[nH]c(=O)c1Cc1ccc(OCC)cc1	?	.	-0.5%	3.1%	-6.8%[11.4 µM]	32.9%
Cc1cn(C2CC3OCC(NC(=O)C(NC(=O)OC(C)(C)C)C(C)OCc4ccccc4)C3O2)c(=O)[nH]c1=O (stereo unspecified)	20.2%	.	.	13.6%	-3.4%	.
CCOc1ccc(C2=Cc3cc(OC)c(OC)cc3C(=C(Cl)Cl)O2)cc1	-24.6%	7.08µM*	?	.	.	.
Cc1ccc(NC(=S)NNC(=O)CCn2cc(C)cn2)cc1	5.3%	50.1µM*	-1.7%	28.6%	-10.8%	-4.3%
CCC(C)NCCCOc1ccc(Cl)cc1C(C)(C)C (stereo unspecified)	-46.2%	12.6µM*	50.1µM*	?	3.16µM*	-0.4%
CS(=O)(=O)c1ccc2nc(NC(=O)c3ccccc3)sc2c1	15.1%	30.9%	3.0%	57.5%	0.0%	3.7%
CN1CCN(C(c2ccc(C(F)(F)F)cc2)c2cc(Cl)c3cccnc3c2O)CC1 (stereo unspecified)	44.7µM*	11.2µM*	39.8µM*	.	.	.
Clc1cccc(N/N=C(\Cc2nc3ccccc3[nH]2)c2ccccc2)c1	45.3%	25.1µM*	-28.9%	2.3%	?	-12.4%
CCC(=O)N(Cc1cc(=O)[nH]c2ccccc12)c1ccc(C)cc1C	-16.6%	70.8µM*	-29.1%	27.2%	-6.2%	.
COc1cc(F)c(S(=O)(=O)N2CCN(S(=O)(=O)c3cccc(NC(C)=O)c3)CC2)c(F)c1	.	.	.	.	-15.0%	.
O=C(O)c1cc(O)c2c(c1)[O][Bi][O]2	?	1µM*	.	.	.	.
